Results reported in PubChem BioAssay AID1159580 (chemical genetic matrix, 2015).
Among all 5,500 compounds or so, about 2,000 (36%) were called active. Roughly 18% stayed inconclusive and do not appear here. No stated cut-off is given here; in the data, active means normalized growth mostly below about 0.91 (no sharp cut-off); inconclusive means no clear call, values can overlap the other calls; inactive means mostly above about 0.92. The list shows a part of the results.

Experiment: chemical genetic growth profiling, strain panel (AID 1159580);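 further: tested at 20 µM; growth read once vehicle control cultures reached saturation at 30 °C; 1 = growth at the plate median or of vehicle wells; lower values mean less growth of the strain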
Details: growth OD

Measured: normalized growth

COc1cc2c(cc1OC)C1C(=O)c3c(cc4c(c3O)C=CC(C)(C)O4)OC1CO2 (configuration not stated)
inactive: S. cerevisiae deletion strains, locus YBR021W, strain FUR4, hits give low values 1 | S. cerevisiae deletion strains, locus YBR229C, strain ROT2, hits give low values 1.02 | S. cerevisiae deletion strains, locus YCL029C, strain bik1, hits give low values 1.03 | S. cerevisiae deletion strains, locus YDL035C, strain GPR1, hits give low values 1.03 | S. cerevisiae deletion strains, locus YDL074C, strain BRE1, hits give low values 1.13 | S. cerevisiae deletion strains, locus YDL101C, strain DUN1, hits give low values 1.01 | S. cerevisiae deletion strains, locus YDL134C, strain PPH21, hits give low values 1 | S. cerevisiae deletion strains, locus YDL185W, strain tfp1, hits give low values 1.02 | S. cerevisiae deletion strains, locus YDL192W, strain arf1, hits give low values 0.996 | S. cerevisiae deletion strains, locus YDR101C, strain arx1, hits give low values 0.99 | S. cerevisiae deletion strains, locus YDR162C, strain NBP2, hits give low values 1.03 | S. cerevisiae deletion strains, locus YDR318W, strain mcm21, hits give low values 1.02 | S. cerevisiae deletion strains, locus YDR388W, hits give low values 1.02 | S. cerevisiae deletion strains, locus YDR502C, strain sam2, hits give low values 1.02 | S. cerevisiae deletion strains, locus YER110C, hits give low values 1.02 | S. cerevisiae deletion strains, locus YER155C, strain BEM2, hits give low values 1.04 | S. cerevisiae deletion strains, locus YER167W, strain BCK2, hits give low values 1.01 | S. cerevisiae deletion strains, locus YGL078C, strain dbp3, hits give low values 1.01 | S. cerevisiae deletion strains, locus YGL086W, strain mad1, hits give low values 1.01 | S. cerevisiae deletion strains, locus YGL248W, strain PDE1, hits give low values 1.03 | S. cerevisiae deletion strains, locus YGR135W, strain pre9, hits give low values 1.06 | S. cerevisiae deletion strains, locus YGR252W, strain gcn5, hits give low values 1.08 | S. cerevisiae deletion strains, locus YHR079C, strain IRE1 (second series), hits give low values 1.02 | S. cerevisiae deletion strains, locus YHR094C, strain hxt1, hits give low values 1.03 | S. cerevisiae deletion strains, locus YHR129C, strain ARP1, hits give low values 1.02 | S. cerevisiae deletion strains, locus YHR200W, strain rpn10, hits give low values 1.02 | S. cerevisiae deletion strains, locus YIL066C, strain RNR3, hits give low values 1 | S. cerevisiae deletion strains, locus YIL073C, strain SPO22, hits give low values 1.28 | S. cerevisiae deletion strains, locus YIL125W, strain kgd1, hits give low values 1 | S. cerevisiae deletion strains, locus YIR030C, strain dcg1, hits give low values 1.02 | S. cerevisiae deletion strains, locus YJL095W, strain BCK1, hits give low values 1.05 | S. cerevisiae deletion strains, locus YJL134W, strain LCB3, hits give low values 1.01 | S. cerevisiae deletion strains, locus YJL168C, strain set2, hits give low values 1.03 | S. cerevisiae deletion strains, locus YJL187C, strain SWE1 (second series), hits give low values 1.01 | S. cerevisiae deletion strains, locus YKL009W, strain mrt4, hits give low values 1.04 | S. cerevisiae deletion strains, locus YKL068W, hits give low values 1.01 | S. cerevisiae deletion strains, locus YKL085W, strain MDH1 (second series), hits give low values 1.01 | S. cerevisiae deletion strains, locus YKL085W, strain MDH1, hits give low values 1.01 | S. cerevisiae deletion strains, locus YKL190W, strain CNB1, hits give low values 1 | S. cerevisiae deletion strains, locus YLR039C, strain RIC1, hits give low values 0.992 | S. cerevisiae deletion strains, locus YLR058C, strain SHM2, hits give low values 1.01 | S. cerevisiae deletion strains, locus YLR102C, strain apc9, hits give low values 1.02 | S. cerevisiae deletion strains, locus YLR262C, strain YPT6, hits give low values 0.991 | S. cerevisiae deletion strains, locus YLR268W, strain sec22, hits give low values 1.02 | S. cerevisiae deletion strains, locus YLR342W, strain FKS1 (second series), hits give low values 0.961 | S. cerevisiae deletion strains, locus YLR371W, strain rom2, hits give low values 1.03 | S. cerevisiae deletion strains, locus YLR418C, strain cdc73, hits give low values 1.13 | S. cerevisiae deletion strains, locus YML016C, strain PPZ1, hits give low values 0.996 | S. cerevisiae deletion strains, locus YML032C, strain rad52, hits give low values 0.998 | S. cerevisiae deletion strains, locus YML124C, strain tub3, hits give low values 1.02 | S. cerevisiae deletion strains, locus YMR078C, strain ctf18, hits give low values 1.02 | S. cerevisiae deletion strains, locus YMR223W, strain ubp8, hits give low values 1.01 | S. cerevisiae deletion strains, locus YMR307W, strain GAS1, hits give low values 1.18 | S. cerevisiae deletion strains, locus YNL067W, strain RPL9B, hits give low values 1.01 | S. cerevisiae deletion strains, locus YNL153C, strain GIM3, hits give low values 1.04 | S. cerevisiae deletion strains, locus YNL233W, strain BNI4, hits give low values 1.06 | S. cerevisiae deletion strains, locus YNL250W, strain rad50, hits give low values 1.05 | S. cerevisiae deletion strains, locus YNL271C, strain bni1, hits give low values 1.01 | S. cerevisiae deletion strains, locus YNL298W, strain CLA4, hits give low values 1 | S. cerevisiae deletion strains, locus YNL307C, strain MCK1, hits give low values 1.03 | S. cerevisiae deletion strains, locus YNR052C, strain pop2, hits give low values 1.04 | S. cerevisiae deletion strains, locus YOL012C, strain htz1 0.98 | S. cerevisiae deletion strains, locus YOL147C, strain pex11, hits give low values 1.01 | S. cerevisiae deletion strains, locus YOR061W, strain CKA2, hits give low values 1 | S. cerevisiae deletion strains, locus YOR069W, strain VPS5, hits give low values 1.01 | S. cerevisiae deletion strains, locus YOR136W, strain idh2, hits give low values 1.06 | S. cerevisiae deletion strains, locus YOR144C, strain elg1, hits give low values 1.01 | S. cerevisiae deletion strains, locus YOR184W, strain ser1, hits give low values 0.99 | S. cerevisiae deletion strains, locus YOR316C, strain cot1, hits give low values 1.02 | S. cerevisiae deletion strains, locus YPR119W, strain clb2, hits give low values 1.02 | S. cerevisiae deletion strains, locus YPR141C, strain kar3, hits give low values 1 | S. cerevisiae deletion strains, locus YPR163C, strain tif3, hits give low values 1.03 | S. cerevisiae deletion strains, locus YPR167C, strain met16, hits give low values 1.01 | S. cerevisiae deletion strains, strain wtn01, hits give low values 0.989 | S. cerevisiae strains, strain wild type, hits give low values 1.02
active: S. cerevisiae deletion strains, locus YGR229C, strain SMI1, hits give low values 1.3 [resistant] | S. cerevisiae deletion strains, locus YKR001C, strain vps1, hits give low values 0.724
